PubChem BioAssay (NCATS)
Inconclusive results are not listed. Active and inactive are the calls of the source. Calls come from the whole dose curve; as a rule, active = well fitted curve in the direction sought with a large enough effect; inconclusive = small, poorly fitted or top-dose-only effect, or another doubt; inactive = no such curve, though single readings can be large; an effect the other way counts as inactive or inconclusive.

Key:
[1] = P-glycoprotein substrates identified in KB-8-5-11 adenocarcinoma cell line, qHTS therapeutic library screen (AID 1346987); details: outcome: dose series up to 44.5 µM; note: nearly all actives have a fitted effect of over 65% in size
How it was run: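 KB-8-5-11: colchicine-selected sub-line of KB-3-1 over-expressing P-gp; assay medium lacked colchicine. 72 h drug exposure at 37 degree C, CellTiter-Glo.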

[2] = NS1 protein of Zika virus - qHTS assay to identify small molecule inhibitors in human HEK 293 cells (AID 1347053);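 note: series mostly up to about 46 µM; plate controls were infected untreated cells for no effect and uninfected cells for full effect; nearly all actives have a fitted effect of over 55% in size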
How it was run: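 HEK 293; 20 h pre-culture, 37 C/5% CO2; cpd 1 h pre-infection; ZIKV MR766, MOI = 0.5, 24 h, 37 C; TR-FRET NS1 readout (two anti-NS1 Abs); norm. to no-virus vs infected.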

[3] = qHTS of pediatric cancer cell lines to identify multiple opportunities for drug repurposing: Primary screen for TC32 cells (AID 1347089); note: % is set by controls: 0 for no effect and ±100 for the full control effect; nearly all actives have a fitted effect of over 60% in size
How it was run: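 Luminescent CellTiter-Glo read-out of metabolically active TC32 cells after 48 h compound exposure. Primary: MIPE 11-point, 0.78 nM–46 µM; NPC 8-point, 0.59 nM–46 µM. Confirmatory: 11-point dilutions.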

[4] = qHTS of pediatric cancer cell lines to identify multiple opportunities for drug repurposing: Primary screen for DAOY cells (AID 1347090);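 note: series mostly up to about 46 µM; plate controls were DMSO for no effect and bortezomib for full effect; nearly all actives have a fitted effect of over 55% in size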
How it was run: (§1)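 Viability measured as metabolically active cells via CellTiter-Glo luminescence following 48 hours of compound exposure, 11-point dilutions in confirmatory testing. 500-1,000 cells/well plated 5 hours before dosing; controls were DMSO and 2.3 µM bortezomib.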

[5] = qHTS of pediatric cancer cell lines to identify multiple opportunities for drug repurposing: Primary screen for SJ-GBM2 cells (AID 1347091);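 note: plate controls were DMSO neutral control for no effect and bortezomib for full effect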
How it was run: as §1

[6] = qHTS of pediatric cancer cell lines to identify multiple opportunities for drug repurposing: Primary screen for A673 cells (AID 1347092); note: % is set by controls: 0 for no effect and ±100 for the full control effect; nearly all actives have a fitted effect of over 45% in size
How it was run: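 A673 cells (500-1,000 cells/well in growth media) were pre-incubated 5 h at 37 degrees C, then exposed to compounds for 48 h. Viability was read as CellTiter-Glo luminescence; concentration-response curves came directly from the primary screen.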

[7] = qHTS of pediatric cancer cell lines to identify multiple opportunities for drug repurposing: Primary screen for SK-N-MC cells (AID 1347093);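 note: series mostly up to about 46 µM; plate controls were DMSO neutral control for no effect and bortezomib for full effect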
How it was run: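 Metabolically active cells were quantified by ATP-dependent luminescence (CellTiter-Glo, 15 min at room temperature) following 48 h treatment. Cells had been plated at 500-1,000 per well and settled for 5 h beforehand.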

[8] = qHTS of pediatric cancer cell lines to identify multiple opportunities for drug repurposing: Primary screen for BT-37 cells (AID 1347094);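 note: series mostly up to about 57 µM; plate controls were DMSO for no effect and bortezomib for full effect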
How it was run: (§2)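 Cells seeded at 500-1,000 cells/well in growth media, rested 5 hours at 37 degrees C, 5% CO2, then dosed; MIPE compounds at 11-point (from 0.78 nM) and NPC at 8-point (from 0.59 nM) final concentrations. Viability by CellTiter-Glo luminescence after 48 hours.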

[9] = qHTS of pediatric cancer cell lines to identify multiple opportunities for drug repurposing: Primary screen for NB-EBc1 cells (AID 1347095);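 note: plate controls were DMSO neutral control for no effect and bortezomib for full effect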
How it was run: as §2

[10] = P-glycoprotein substrates identified in KB-3-1 adenocarcinoma cell line, qHTS therapeutic library screen (AID 1346986); details: outcome: dose series up to 44.5 µM; note: nearly all actives have a fitted effect of over 60% in size
How it was run: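 Compounds were tested in dose-response against KB-3-1 and KB-8-5-11 cells at 37 degree C for 72 h, and viability was measured by luminescence. AC50 values came from curve fitting with class-based activity calls.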

CC1(c2ccccc2)OC(C(=O)O)=CC1=O (stereo not given)
inactive: outcome [1] | outcome [2] | outcome [3] | outcome [4] | outcome [5] | outcome [6] | Potency [7] | outcome [8] | outcome [9]

CN1C(=O)CC(c2ccccc2)C1=O (stereo not given)
inactive: outcome [1] | outcome [2] | outcome [3] | outcome [4] | outcome [5] | outcome [6] | Potency [7] | outcome [8] | outcome [9]

CO[C@@]1(NC(=O)C(C(=O)O)c2ccc(O)cc2)C(=O)N2C(C(=O)O)=C(CSc3nnnn3C)CO[C@@H]21 (stereo not given in full)
inactive: outcome [1] | outcome [2] | outcome [3] | outcome [4] | outcome [5] | outcome [6] | Potency [7] | outcome [8] | outcome [9]

N[C@@H](Cc1ccc(O)cc1)C(=O)O
inactive: outcome [1] | activity change, negative = inhibition [2] 1.13% [at 9.2 µM] | activity change, negative = cytotoxic [3] 18.1% [at 9.17 µM] | activity change, negative = cytotoxic [4] 6.24% [at 9.22 µM] | activity change, negative = cytotoxic [5] 12% [at 9.22 µM] | activity change, negative = cytotoxic [6] 2.23% [at 9.22 µM] | activity change, negative = cytotoxic [7] 11% [at 9.22 µM] | activity change, negative = cytotoxic [8] 20.6% [at 11.5 µM] | activity change, negative = cytotoxic [9] 15% [at 9.22 µM]

OCC(O)CS (stereo not given)
inactive: outcome [1] | outcome [2] | outcome [3] | outcome [4] | outcome [5] | outcome [6] | Potency [7] | outcome [8] | outcome [9]

CC(N)CCCC(C)(C)O (stereo not given)
inactive: outcome [1] | outcome [2] | outcome [3] | outcome [4] | outcome [5] | outcome [6] | Potency [7] | outcome [8] | outcome [9]

CC(C)C[C@@H](N)C(=O)O
inactive: outcome [10] | outcome [1] | outcome [2] | outcome [3] | outcome [4] | outcome [5] | outcome [6] | outcome [8] | outcome [9]

NCc1ccc(S(N)(=O)=O)cc1
inactive: outcome [1] | outcome [2] | outcome [3] | outcome [4] | outcome [5] | outcome [6] | Potency [7] | outcome [8] | outcome [9]

CCOC(N)=O
inactive: outcome [1] | outcome [2] | outcome [3] | outcome [4] | outcome [5] | outcome [6] | Potency [7] | outcome [8] | outcome [9]

O=C(CCBr)N1CCN(C(=O)CCBr)CC1
inactive: outcome [1] | outcome [2] | outcome [3] | outcome [4] | outcome [5] | outcome [6] | Potency [7] | outcome [8] | outcome [9]

CC(=O)Nc1ccc(OCCOCCOc2ccc(NC(C)=O)cc2)cc1
inactive: outcome [1] | outcome [2] | outcome [3] | outcome [4] | outcome [5] | outcome [6] | Potency [7] | outcome [8] | outcome [9]

O=C(OOC(=O)c1ccccc1)c1ccccc1
inactive: outcome [1] | outcome [2] | outcome [3] | outcome [4] | outcome [5] | outcome [6] | Potency [7] | outcome [8] | outcome [9]

Cc1c(C(=O)NCCO)[n+](=O)c2ccccc2n1[O-]
inactive: outcome [1] | outcome [2] | outcome [3] | outcome [4] | outcome [5] | outcome [6] | Potency [7] | outcome [8] | outcome [9]

CC(=O)N(CC(O)CO)c1c(I)c(C(=O)NCC(O)CO)c(I)c(C(=O)NCC(O)CO)c1I (stereo not given)
inactive: outcome [1] | outcome [2] | outcome [3] | outcome [4] | outcome [5] | outcome [6] | Potency [7] | outcome [8] | outcome [9]

Nc1ccc(C(=O)Oc2ccccc2)c(O)c1
inactive: outcome [1] | outcome [2] | outcome [3] | outcome [4] | outcome [5] | outcome [6] | Potency [7] | outcome [8] | outcome [9]

OCc1ccc(Cl)cc1Cl
inactive: outcome [1] | outcome [2] | outcome [3] | outcome [4] | outcome [5] | outcome [6] | Potency [7] | outcome [8] | outcome [9]

CCc1nnc(NS(=O)(=O)c2ccc(N)cc2)s1
inactive: outcome [1] | outcome [2] | outcome [3] | outcome [4] | outcome [5] | outcome [6] | Potency [7] | outcome [8] | outcome [9]

Cc1cc(O)cc(C)c1Cl
inactive: outcome [1] | outcome [2] | outcome [3] | outcome [4] | outcome [5] | outcome [6] | Potency [7] | outcome [8] | outcome [9]

NC(N)=NS(=O)(=O)c1ccc(N)cc1
inactive: outcome [1] | outcome [2] | outcome [3] | outcome [4] | outcome [5] | outcome [6] | Potency [7] | outcome [8] | outcome [9]

O=C(CN1CCNCC1)NC1CCCCC1
inactive: outcome [1] | outcome [2] | outcome [3] | outcome [4] | outcome [5] | outcome [6] | Potency [7] | outcome [8] | outcome [9]

O=C1CC[C@@H](C(=O)O)N1
inactive: outcome [1] | outcome [2] | outcome [3] | outcome [4] | outcome [5] | outcome [6] | Potency [7] | outcome [8] | outcome [9]

O=C(O)CCCc1ccccc1
inactive: outcome [10] | outcome [1] | outcome [2] | outcome [3] | outcome [4] | outcome [5] | Potency [7] | outcome [8] | outcome [9]

O=C(Cn1ccnc1[N+](=O)[O-])NCCO
inactive: outcome [1] | outcome [2] | outcome [3] | outcome [4] | outcome [5] | outcome [6] | Potency [7] | outcome [8] | outcome [9]

COc1ccc2cc(CCC(C)=O)ccc2c1
inactive: outcome [1] | outcome [2] | outcome [3] | outcome [4] | outcome [5] | outcome [6] | Potency [7] | outcome [8] | outcome [9]

Cc1c(C)c2c(c(C)c1OC(=O)c1cccnc1)CC[C@@](C)(CCC[C@H](C)CCC[C@H](C)CCCC(C)C)O2
inactive: outcome [1] | outcome [2] | outcome [3] | outcome [4] | outcome [5] | outcome [6] | Potency [7] | outcome [8] | outcome [9]
